Drawing on PubChem BioAssay AID504434 (National Center for Advancing Translational Sciences (NCATS), 2011), this text covers Potency for 40 compounds.

Active and inactive are the calls of the source. Where a call stands in place of a potency, no number is given. Calls follow the shape of the dose curve; as a rule, active = well fitted curve in the direction sought with a large enough effect; inconclusive = small, poorly fitted or top-dose-only effect, or effect the other way, or another doubt; inactive = no such curve, though single readings can be large or run the other way.

A short description of this test: Secondary Assay for lipid storage modulators: AML12 cell LDSA assay for probe SAR. To be noted: AML12 lipid droplet accumulation, BODIPY 493/503 imaging, oleate; series mostly up to 46.1 µM. From the text:
NIH Molecular Libraries Probe Production Centers Network [MLPCN] NIH Chemical Genomics Center [NCGC] MLPCN Grant: 1 R03 MH085686-01 Assay Submitter (PI): Beller, Mathias; Max-Planck-Institut fur Biophysikalische Chemie NCGC Assay Overview: Storing lipids as a reservoir for energy or the anabolism of elementary metabolites is a common feature of probably all cells and is conserved from bacteria to humans. The universal cellular lipid storage organelle is the so-called lipid storage droplet (LD). Although ubiquitous, LDs share a simple structure composed of a hydrophobic core that harbors the storage lipids, which is shielded by a droplet-specific phospholipid monolayer to which proteins are attached. The current model of LD biogenesis involves an incorporation of the lipid core into the membrane leaflets of the endoplasmic reticulum (ER) followed by a subsequent budding-like maturation of a LD, which ultimately pinches off. Once released, LD volume can increase by localized lipogenesis or fusion of existing droplet. Storage lipids are re-mobilized enzymatically by lipase activity. Lipase regulation in the adipocyte is heavily studied and involves multiple components including catecholamine signaling, the LD-associated proteins Perilipin and comparative gene identification (CGI-58) and at least two lipases named hormone sensitive lipase (HSL) and adipocyte triglyceride lipase (ATGL). LD regulation outside of the adipocyte is poorly understood and only few components are known. However, there is an urgent need to learn more about ectopic fat depots as mislocalized storage of lipids, for example in the liver or muscle, is an eminent health problem associated with insulin resistance or the metabolic syndrome.
NCGC Assay Protocol Summary: The assay was performed with AML12 cells, using an oleic acid feeding protocol similar to the S3 assay. We dispensed 4 uL of cells to give 700 cells/well into Greiner bio-one 1,536-well plates (black walled, clear bottom). Triacsin C (Sigma-Aldrich T-4540), an inhibitor of long-chain fatty acyl CoA synthetase that blocks synthesis of triglycerides, was used as a positive control for lipid under-storage using a final concentration of 20 uM. The orexin antagonist, SB408124 - previously identified to stimulate lipid over-storage, was used as a positive control for lipid over-storage using a final concentration of 20 uM. A total of 23 nL of compound solution of different concentrations were transferred to the assay plates using a Kalypsys pin tool equipped with a 1,536-pin array containing 10-nL slotted pins (FP1S10, 0.457-mm diameter, 50.8 mm long; V&P Scientific). One microliter of oleic acid was added (400 uM final concentration), and the plate was lidded with stainless steel rubber gasket lined lids containing pinholes. After 18-24 h incubation at […] and 95% humidity, 4 uL of the dyes BODIPY 493/503 (Molecular Probes) and the Cell Tracker Red CMTPX dye (Molecular Probes) were added to the wells to stain lipid droplets and enumerate cell number, respectively. Fluorescence was detected by excitation of the fluorophores with a 488-nm laser on an Acumen Explorer (TTP Lab Tech). The total intensity in channel 2 (500-530 nm) reflected lipid droplet accumulation. Cells were detected using channel 3 (575-640 nm) with 5-um width and 100-um depth filters. The ratio of the number of objects in PMT channel 2 over the number of objects in PMT channel 3 was also calculated. Percent activity was computed relative to an internal control (100% inhibited lipid droplet deposition due to the presence of 20 uM Triacsin C), which was added to 32 wells/plate.
Consider `CC(C)(C)n1ncc2c(=O)n(Cc3ccc(-c4ccccc4C#N)cc3)cnc21`, for which the Potency entry is “inactive”.

With `CCOC(=O)C1CCN(C(=O)C(C)(C)NC(=O)Nc2ccc(N)cc2)CC1`, the Potency entry is “inactive”.

On to `COCCn1c(-c2ccc(C)cc2)cnc1SCC(=O)Nc1nc(C)cs1`, for which the Potency entry was “inactive”. For `CCOC(=O)C1CCN(C(=O)C(C)(C)NC(=O)Nc2ccc([N+](=O)[O-])cc2)CC1` the value was “inactive”; for `O=C(CSc1nnc(NCc2ccccc2)s1)Nc1nc(-c2ccc(F)c(F)c2)cs1`, “inactive”; for `Cc1ccc(-c2cnc(SCC(=O)Nc3nc(C)cs3)n2Cc2ccco2)cc1`, “inactive”. The value for `O=C(NC1CCCc2c1cnn2-c1ccc(F)cc1F)c1ccccc1` (stereo not given) was “inactive”; that for `COc1ccccc1NC(=S)N1CCN(c2cc(Cl)ccc2C)CC1` was “inactive”; that for `CCOC(=O)C1CCN(C(=O)C(C)(C)NC(=O)Nc2cccc(C(=O)OC)c2)CC1` was “inactive”. For the compound `COc1ccc(CCNC(=O)c2cc3sccc3n2Cc2ccc(Cl)cc2)cc1OC`, the Potency is 30.7 nM (active). For `O=C(NC1CCCc2c1cnn2-c1ccc(F)cc1F)c1cnon1` (stereo not given) the value was “inactive”; for `O=C(Cc1cccs1)Nc1nc(-c2ccc(F)cc2)cs1`, “inactive”; for `COc1ccc(-c2cnc(SCC(=O)Nc3nc(C)cs3)n2-c2ccccc2)cc1`, “inactive”.

In the case of `CN(C)CC(=O)NC1CCCc2c1cnn2-c1ccc(F)cc1F` (stereo not given), the Potency result is “inactive”. For `CCOc1ccc(CCNC(=O)c2cc3sccc3[nH]2)cc1OCC` the value was “inactive”. The value for `COc1cccc(-n2ncc3c2CCCC3NC(=O)c2ccccn2)c1` (stereo not given) was 44.5 nM [inconclusive] (active); that for `COc1ccc(-c2cnc(SCC(=O)Nc3nc(C)cs3)n2Cc2ccco2)cc1` was “inactive”. For `O=C(Cc1cccs1)Nc1nc(-c2ccncc2)cs1` the value was “inactive”. Regarding `O=C(NC1CCCc2c1cnn2-c1ccc(F)cc1F)C1CCCCC1` (stereo not given), the Potency result was “inactive”.

With `O=C(NC1CCCc2c1cnn2-c1ccc(F)cc1F)c1cnsn1` (stereo not given), the Potency entry is “inactive”.

With `CC1=C(C(=O)NC2CCCc3c2cnn3-c2ccc(F)cc2F)OCCO1` (stereo not given), the Potency result was “inactive”. For `O=C(NC1CCCc2c1cnn2-c1ccc(F)cc1F)c1cccc(F)c1F` (stereo not given) the value was “inactive”; for `COc1ccc(NC(=S)N2CCN(c3cccc(Cl)c3)CC2)c(OC)c1`, “inactive”. For `O=C(CSc1nnc(NCc2ccccc2)s1)Nc1nc(-c2cccc(Br)c2)cs1` the value was “inactive”; for `CCOc1ccc(CCNC(=O)c2cc3sccc3n2C)cc1OCC`, “inactive”. Turning to `O=C(NC1CCCc2c1cnn2-c1ccc(F)cc1F)c1cccc(=O)[nH]1` (stereo not given), the Potency result is “inactive”.

For the compound `O=C(NC1CCCc2c1cnn2-c1cc(F)cc(F)c1)c1cccc2nccnc12` (stereo not given), the Potency result is “inactive”.

As to `O=C(NC1CCCc2c1cnn2-c1ccc(F)cc1F)c1c(F)cccc1Cl` (stereo not given), the Potency entry is “inactive”. The value for `O=C(NC1CCCc2c1cnn2-c1ccc(F)cc1F)c1ccncc1` (stereo not given) was “inactive”; that for `COc1ccc(Cl)cc1NC(=S)N1CCN(c2ccc(F)cc2)CC1` was “inactive”; that for `COc1ccc(Cl)cc1NC(=S)N1CCN(c2ccccc2)CC1` was “inactive”. The value for `CC(C)(C)OC(=O)NCCOCCOCCOc1ccc(-n2ncc3c2CCCC3NC(=O)c2ccccn2)cc1` (stereo not given) was “inactive”; that for `COc1ccc(CCNC(=O)c2cc3sccc3n2Cc2ccc(F)cc2)cc1OC` was 3150 nM (active); that for `Cc1sc(NC(=O)Cc2cccs2)nc1-c1ccccc1` was “inactive”.

`O=C(NC1CCCc2c1cnn2-c1ccc(F)cc1F)c1ccn[nH]1` (stereo not given): the Potency entry was “inactive”. `CCOC(=O)C1CCN(C(=O)C(C)(C)NC(=O)Nc2ccc3sccc3c2)CC1`: the Potency result was “inactive”. For `COc1ccc(Cl)cc1NC(=S)N1CCN(c2ccccc2F)CC1` the value was “inactive”; for `Cc1ccc(-c2cnc(SCC(=O)Nc3nccs3)n2Cc2ccco2)cc1`, “inactive”; for `CCn1c(-c2ccc(C)cc2)cnc1SCC(=O)Nc1nc(C)cs1`, “inactive”.

As to `O=C(NC1CCCc2c1cnn2-c1ccccc1F)c1ccc2ncccc2c1` (stereo not given), the Potency entry was “inactive”.
